Drawing on the supplement of paper PMC4723716, this text covers viability index for 36 compounds.

The test system of the assay is Plasmodium falciparum NF54 stage V gametocytes. The assay is described as follows: viability index relative to DMSO control (fraction); higher = less gametocyte killing. To be noted: 2.5 µM, library set: Broad Institute DOS, incubation time: 72 h. Put shortly: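 Gametocytes (P. falciparum NF54, stage V) were treated with compound at 2.5 µM for 72 hr at 37°C in low oxygen, in serum-free medium at 0.75% gametocytemia and 1.25% hematocrit. Counts of 20–70 µm2 red particles, taken from one field per well after MitoTracker Red CMXRos with saponin, were divided by the plate mean of solvent-only wells. This ratio is the viability index.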

± gives the uncertainty stated by the source. Whole data set: some 9,900 compounds, median “viability index relative to DMSO control” near 1, cut for the lowest 2% near 0.85. This excerpt belongs to a sample that is enriched for the lowest values.

On to `COc1ccc2c3c([C@H](CO)N(C[C@]33CCN(CC3)C(=O)c3ccccc3)C(=O)c3ccccc3)n(C)c2c1`, for which the viability index came to 0.979 ± 0.13.

Turning to `O=C(C1CCC1)N1C[C@@H]2N[C@H](C1)[C@H]2c1ccc(/C=C/c2ccccc2)cc1`, the viability index stood at 1.02 ± 0.042.

`C[C@H]1CN([C@@H](C)CO)C(=O)c2cc(N(C)C)ccc2O[C@@H]1CN(C)CC1CCCCC1` showed a viability index of 1.01 ± 0.12.

The compound `OC[C@H]1[C@@H](c2ccc(C3=CCCC3)cc2)[C@@H]2CN(Cc3ccncc3)CCCCN12` returned a viability index of 0.845 ± 0.14.

`CC(C)C#Cc1ccc([C@H]2[C@H](CO)N3C(=O)CN(C(=O)Cc4ccccc4)C[C@@H]23)cc1` returned a viability index of 1.08 ± 0.08. The value for `C[C@H]1CN([C@@H](C)CO)C(=O)Cc2cc(N(C)C)ccc2O[C@@H]1CN(C)C(=O)NC1CCCCC1` was 0.883 ± 0.058.

`COc1cccc(S(=O)(=O)N(C)C[C@H]2OCc3ccccc3-c3c(n(C)c4ccccc34)C(=O)N([C@@H](C)CO)C[C@H]2C)c1`: the viability index was 0.833 ± 0.059. The same measure for `N#C[C@H]1N[C@H](CO)[C@@H]1c1ccc(C#Cc2ccccc2F)cc1`: 1.07 ± 0.076.

Take `COc1ccc(S(=O)(=O)N(C)C[C@H]2OCCCC[C@@H](C)Oc3ccc(NC(=O)Cc4ccccc4)cc3C(=O)N([C@@H](C)CO)C[C@@H]2C)cc1`: the viability index was 1.07 ± 0.17. The value for `O=C(Nc1cccc(F)c1)N1CCCCN2[C@H](CO)[C@@H](c3ccc(C#Cc4cccnc4)cc3)[C@@H]2C1` was 1.07 ± 0.078.

On to `C[C@@H]1CN([C@@H](C)CO)C(=O)c2cccc(NS(C)(=O)=O)c2O[C@H]1CN(C)Cc1ccc(-c2ccccc2)cc1`, for which the viability index was determined as 1.01 ± 0.029. The value for `C[C@@H]1CN([C@H](C)CO)C(=O)CCCn2nncc2CO[C@@H]1CN(C)S(=O)(=O)c1ccc2c(c1)OCCCO2` was 1.025 ± 0.0016.

Compound `COc1ccc2c3c([nH]c2c1)[C@H](CO)N(C[C@]31CN(C1)C(=O)Cc1cccnc1)S(C)(=O)=O` yielded a viability index of 1.08 ± 0.04. As to `C/C=C/c1ccc2n(c1=O)C[C@@H]1N[C@H]2[C@H](C(=O)NC2CCCC2)[C@H]1CO.C/C=C\c1ccc2n(c1=O)C[C@@H]1N[C@H]2[C@H](C(=O)NC2CCCC2)[C@H]1CO`, the viability index came out at 1.04 ± 0.018. The same measure for `O=C(Nc1ccc(F)cc1)N1CC(=O)N2[C@H](CO)[C@H](c3ccc(C#Cc4cccnc4)cc3)[C@@H]2C1`: 1.028 ± 0.0039; for `OC[C@@H]1[C@H](c2ccc(-c3ccc(F)cc3)cc2)[C@@H](CNC2CCCC2)N1CCC(F)(F)F`: 0.557 ± 0.096. Turning to `C[C@@H]1CN([C@@H](C)CO)C(=O)c2c(c3ccccc3n2C)-c2ccccc2CO[C@@H]1CN(C)C(=O)Nc1ccccc1C(F)(F)F`, the viability index came to 0.955 ± 0.039.

In turn, `C[C@H](CO)N1C[C@H](C)[C@@H](CN(C)Cc2ccc(Oc3ccccc3)cc2)Oc2c(NC(=O)CCC(F)(F)F)cccc2C1=O` had a viability index of 0.888 ± 0.11. The same measure for `COc1ccccc1NC(=O)N1C[C@@H]2N[C@H](C1)[C@H]2c1ccc(/C=C/c2ccccc2)cc1`: 0.976 ± 0.048; for `O=C(C[C@H]1C=C[C@@H](NC(=O)c2ccncc2)[C@@H](CO)O1)NCC1CC1`: 1.08 ± 0.03. The same measure for `O=C(Cc1cccnc1)N1CC(=O)N2[C@H](CO)[C@H](c3ccc(C#CC4CCCCC4)cc3)[C@H]2C1`: 0.801 ± 0.073; for `COc1ccc(cc1)S(=O)(=O)N1C[C@@]2(C1)CN([C@H](CO)c1c2c2ccc(OC)cc2n1C)C(=O)CN(C)C`: 0.841 ± 0.028; for `CCCN(C)C[C@H]1Oc2cc(/C=C/c3ccccc3)ccc2S(=O)(=O)N([C@H](C)CO)C[C@H]1C`: 1.05 ± 0.026. On to `CCCNC(=O)Nc1ccc2c(c1)OC[C@H](C)N(Cc1cncnc1)C[C@@H](C)[C@H](OC)CN(C)C2=O`, for which the viability index was found to be 0.989 ± 0.014. The value for `C[C@H](CO)N1C[C@H](C)[C@H](CN(C)Cc2ccc(C(=O)Nc3ccccc3N)cc2)OCc2cnnn2CCCC1=O` was 0.953 ± 0.042. The same measure for `C[C@H](CO)N1C[C@H](C)[C@@H](CN(C)S(=O)(=O)c2ccc(Cl)cc2)OCCCC[C@H](C)Oc2ccc(NC(=O)Nc3ccc(C(F)(F)F)cc3)cc2C1=O`: 1.1 ± 0.11.

Turning to `COc1ccccc1NC(=O)N1C[C@H](O)COC[C@H]2O[C@H](CC(=O)NCCc3ccncc3)CC[C@@H]21`, the viability index stood at 1.08 ± 0.062. The value for `C[C@@H]1CN([C@@H](C)CO)C(=O)c2cc(NC(=O)Nc3cccc4ccccc34)ccc2O[C@@H](C)CCCCO[C@@H]1CN(C)S(=O)(=O)c1cn(C)cn1` was 0.949 ± 0.081. `OC[C@H]1[C@@H](c2ccc(-c3cccc(F)c3)cc2)[C@@H]2CN(Cc3cncnc3)CCCCN12` had a viability index of 0.963 ± 0.1. The value for `O=C(C[C@@H]1C=C[C@@H](NC(=O)c2ccc3c(c2)OCO3)[C@@H](CO)O1)NC1Cc2ccccc2C1` was 0.963 ± 0.11. Consider `CO[C@H]1CN(C)C(=O)c2cc(NC(=O)c3cnccn3)ccc2OC[C@H](C)NC[C@H]1C`, for which the viability index came out at 1.09 ± 0.041. The value for `N#C[C@H]1[C@@H](c2ccccc2C2=CCCC2)[C@H](CO)N1C(=O)Cc1ccncc1` was 1.07 ± 0.13; that for `O=C(Nc1cccc(F)c1)N1CCCCN2[C@H](C1)[C@@H](c1ccc(C#Cc3cccnc3)cc1)[C@@H]2CO` was 0.81 ± 0.05.

The compound `O=C1CCC(=O)N[C@@H](c2ccccc2)C/C=C\CCN1` gave a viability index of 1.01 ± 0.087.

The compound `COc1ccc(S(=O)(=O)Nc2ccc3c(c2)CC(=O)N([C@H](C)CO)C[C@H](C)[C@H](CN(C)Cc2ccc(C(=O)Nc4ccccc4N)cc2)O3)cc1` came in with a viability index of 0.766 ± 0.044. The value for `O=C(C1CCC1)N1C[C@@H]2N[C@H](C1)[C@@H]2c1ccc(-c2cncnc2)cc1` was 1.115 ± 0.0039.
